PubChem BioAssay (NCI)
The panel holds about 79,000 compounds, 15% with a hit somewhere; the sample as a whole holds those more often. Calls of active or inactive are those of the source. No stated cut-off is given here; in the data, active means growth inhibition above about 70%; inactive means the rest.

What was measured:
[1] = NCI Yeast Anticancer Drug Screen. Data for the rad52 strain (AID 147);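 further: 0% = growth of vehicle-treated control cultures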; settings: S. cerevisiae rad52 mutant growth inhibition, hits give high values
Method in brief: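 DNA repair-defective yeast; compound exposure; growth scored against vehicle controls.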

[2] = NCI Yeast Anticancer Drug Screen. Data for the wt1 strain (AID 149);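 further: 0% = growth of vehicle-treated wt1 cultures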; settings: S. cerevisiae wt1 strain (SPY 50644) growth inhibition, hits give high values
Method in brief: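 Growth inhibition read against vehicle controls after compound exposure of the wt1 yeast strain.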

[3] = NCI Yeast Anticancer Drug Screen. Data for the rad50EPP+ strain (AID 151);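 further: 0% = growth of vehicle-treated control cultures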; settings: S. cerevisiae rad50 mutant strain, hits give high values
Method in brief: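 rad50EPP+ yeast treated with test compounds. Readout: growth vs vehicle control.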

[4] = NCI Yeast Anticancer Drug Screen. Data for the mgt1 strain (AID 153); settings: S. cerevisiae mgt1 mutant growth inhibition, hits give high values
Method in brief: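 Growth inhibition relative to vehicle controls was scored for the mgt1 yeast strain after compound exposure.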

[5] = NCI Yeast Anticancer Drug Screen. Data for the mec2-1 strain (AID 157); settings: S. cerevisiae mec2-1 strain, hits give high values
Method in brief: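 Growth inhibition is read against vehicle-treated controls after compound exposure of the mec2-1 yeast strain, which is defective in DNA damage repair or cell cycle control.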

[6] = NCI Yeast Anticancer Drug Screen. Data for the rad14 strain (AID 159);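 further: 0% = growth of vehicle-treated control cultures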; settings: S. cerevisiae rad14 strain growth inhibition, hits give high values
Method in brief: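 Growth inhibition vs vehicle controls; genetically altered yeast strain (DNA damage repair defect) treated with test compounds.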

[7] = NCI Yeast Anticancer Drug Screen. Data for the sgs1 mgt1 strain (AID 161);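 further: 0% = growth of cultures given vehicle only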; settings: S. cerevisiae sgs1 mgt1 strain, hits give high values
Method in brief: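 Growth of a repair-deficient yeast mutant was monitored after compound treatment and expressed as inhibition relative to vehicle-treated cultures.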

[8] = NCI Yeast Anticancer Drug Screen. Data for the CLN2oe strain (AID 163);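 further: 0% = growth of vehicle-only control cultures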; settings: S. cerevisiae CLN2oe strain, hits give high values
Method in brief: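 Compound-treated yeast; growth vs vehicle ctrl = % inhibition. Genetically altered strain (cell-cycle control).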

[9] = NCI Yeast Anticancer Drug Screen. Data for the cln2 rad14 strain (AID 165);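 further: 0% = growth equal to vehicle treated cultures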; settings: S. cerevisiae cln2 rad14 strain, hits give high values
Method in brief: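 Growth inhibition, relative to vehicle-treated controls, is the read-out. The test organism is a yeast strain with defined genetic alterations, cln2 rad14.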

[10] = NCI Yeast Anticancer Drug Screen. Data for the bub3 strain (AID 167); settings: S. cerevisiae bub3 mutant strain, hits give high values
Method in brief: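 Readout: yeast growth inhibition, expressed relative to vehicle-only wells. The test organism is a mutant strain from a panel with lesions in DNA repair or checkpoint genes.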

[11] = NCI Yeast Anticancer Drug Screen. Data for the wt2 strain (AID 169);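 further: 0% = growth of vehicle-treated yeast cultures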; settings: S. cerevisiae wt2 strain growth inhibition, hits give high values
Method in brief: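 Compound exposure of yeast; growth compared with vehicle controls; inhibition reported.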

[12] = NCI Yeast Anticancer Drug Screen. Data for the mlh1 strain (AID 171);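 further: 0% = growth of vehicle-treated control cultures of the same strain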; settings: S. cerevisiae mlh1 strain growth inhibition, hits give high values
Method in brief: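 Compounds are applied to a genetically altered yeast strain, and its growth is compared with that of vehicle-treated cultures to give percent inhibition.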

[13] = NCI Yeast Anticancer Drug Screen. Data for the sgs1 strain (AID 173);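 further: 0% = growth of vehicle-only control cultures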; settings: S. cerevisiae sgs1 mutant, hits give high values
Method in brief: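 Compounds applied to genetically altered yeast; growth compared with vehicle-treated cultures to give % inhibition.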

[14] = NCI Yeast Anticancer Drug Screen. Data for the mlh1 rad18 strain (AID 175); settings: S. cerevisiae mlh1 rad18 strain growth inhibition, hits give high values
Method in brief: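 Cells of a genetically altered yeast strain, deficient in DNA damage repair, were treated with compound. Their growth was then compared with that of vehicle-treated cultures to give inhibition.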

[15] = NCI Yeast Anticancer Drug Screen. Data for the rad18 strain (AID 177); settings: S. cerevisiae rad18 mutant growth inhibition, hits give high values
Method in brief: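 Compounds are applied to a repair-deficient yeast strain, and growth is compared with that of vehicle-treated cultures to give percent inhibition.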

[16] = at 5.0 µM (retest, dose inferred, filed as 0.5)
[17] = at 50.0 µM (retest, dose inferred, filed as 5.0)

Measured: growth inhibition

O=[N+]([O-])c1ccc(C(c2c[nH]c3ccccc23)c2c[nH]c3ccccc23)cc1
inactive: [2]; at 1.2 µM 12% | [3]; at 1.2 µM 10% | [3]; at 3.7 µM 9% | [3]; at 11.0 µM 3% | [3]; at 33.0 µM 2% | [3]; at 100.0 µM -14% | [4]; at 1.2 µM 18% | [5]; at 1.2 µM 22% | [5]; [16] 10% | [6]; at 1.2 µM 25% | [8]; at 1.2 µM 40% | [9]; [16] 14% | [10]; at 1.2 µM 24% | [10]; [16] 45% | [11]; at 1.2 µM 9% | [12]; at 1.2 µM 33% | [13]; at 1.2 µM 33% | [15]; at 1.2 µM 66%
active: [1]; at 1.2 µM 82% | [1]; at 3.7 µM 97% | [1]; at 11.0 µM 95% | [1]; at 33.0 µM 90% | [1]; at 100.0 µM 82% | [2]; at 3.7 µM 97% | [2]; at 11.0 µM 96% | [2]; at 33.0 µM 92% | [2]; at 100.0 µM 89% | [4]; at 3.7 µM 99% | [4]; at 11.0 µM 97% | [4]; at 33.0 µM 94% | [4]; at 100.0 µM 87% | [5]; at 3.7 µM 99% | [5]; at 11.0 µM 97% | [5]; at 33.0 µM 94% | [5]; [17] 95% | [5]; at 50.0 µM 93.8% | [5]; at 100.0 µM 88% | [6]; at 3.7 µM 98% | [6]; at 11.0 µM 97% | [6]; at 33.0 µM 93% | [6]; at 100.0 µM 84% | [7]; [16] 82% | [7]; [17] 95% | [7]; at 50.0 µM 92.9% | [8]; at 3.7 µM 98% | [8]; at 11.0 µM 96% | [8]; at 33.0 µM 92% | [8]; at 100.0 µM 86% | [9]; [17] 93% | [9]; at 50.0 µM 88.1% | [10]; at 3.7 µM 98% | [10]; at 11.0 µM 96% | [10]; at 33.0 µM 93% | [10]; [17] 96% | [10]; at 50.0 µM 94.3% | [10]; at 100.0 µM 86% | [11]; at 3.7 µM 98% | [11]; at 11.0 µM 97% | [11]; at 33.0 µM 94% | [11]; at 100.0 µM 88% | [12]; at 3.7 µM 98% | [12]; at 11.0 µM 97% | [12]; at 33.0 µM 94% | [12]; at 100.0 µM 90% | [13]; at 3.7 µM 98% | [13]; at 11.0 µM 97% | [13]; at 33.0 µM 95% | [13]; at 100.0 µM 88% | [14]; [16] 93% | [14]; [17] 92% | [14]; at 50.0 µM 93% | [15]; at 3.7 µM 98% | [15]; at 11.0 µM 96% | [15]; at 33.0 µM 92% | [15]; at 100.0 µM 86%
